Experimental data taken from PubChem BioAssay AID1159580 (chemical genetic matrix, 2015).
Among all 5,500 compounds or so, about 2,000 (36%) were called active. About 18% were inconclusive and are not listed. Rule as the data show it: active = normalized growth mostly below about 0.91 (no sharp cut-off); inconclusive = no clear call, values can overlap the other calls; inactive = mostly above about 0.92. Some of the results follow.

Test: chemical genetic growth profiling, strain panel (AID 1159580);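 also: tested at 20 µM; growth read once vehicle control cultures reached saturation at 30 °C; 1 = growth at the plate median or of vehicle wells; lower values mean less growth of the strain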
Details: S. cerevisiae deletion strains, growth OD

Measured: normalized growth

O=C(/C=C/c1ccc(O)c(O)c1)OCCc1ccccc1
active: locus YAL026C, strain drs2, active compounds read low 0.671 | locus YAL030W, strain snc1, active compounds read low 0.889 | locus YBL061C, strain skt5, active compounds read low 0.767 | locus YBR009C, strain hhf1, active compounds read low 0.781 | locus YBR023C, strain chs3, active compounds read low 0.774 | locus YBR231C, strain swc5, active compounds read low 0.587 | locus YBR279W, strain paf1, active compounds read low 0.848 | locus YCL011C, strain gbp2, active compounds read low 0.751 | locus YCL016C, strain dcc1, active compounds read low 0.774 | locus YCL061C, strain MRC1, active compounds read low 0.851 | locus YCL069W, strain vba3, active compounds read low 0.913 | locus YCR088W, strain abp1, active compounds read low 0.841 | locus YDR069C, strain doa4, active compounds read low 0.804 | locus YDR137W, strain rgp1, active compounds read low 0.589 | locus YDR195W, strain ref2 1.19 [resistant] | locus YDR297W, strain sur2, active compounds read low 0.87 | locus YDR334W, strain swr1, active compounds read low 0.641 | locus YDR335W, strain msn5, active compounds read low 0.868 | locus YDR392W, strain spt3, active compounds read low 0.116 | locus YEL003W, strain gim4, active compounds read low 0.691 | locus YEL061C, strain CIN8 (second series), active compounds read low 0.693 | locus YER002W, strain NOP16, active compounds read low 0.896 | locus YER015W, strain faa2, active compounds read low 0.775 | locus YER016W, strain bim1, active compounds read low 0.868 | locus YER111C, strain swi4, active compounds read low 0.808 | locus YER155C, strain BEM2 (second series), active compounds read low 0.463 | locus YGL173C, strain kem1, active compounds read low 0.796 | locus YGL227W, strain vid30, active compounds read low 0.287 | locus YGL253W, strain hxk2, active compounds read low 0.749 | locus YGR078C, strain PAC10, active compounds read low 0.881 | locus YGR229C, strain SMI1, active compounds read low 0.357 | locus YHR013C, strain ard1, active compounds read low 0.683 | locus YHR027C, strain rpn1, active compounds read low 0.857 | locus YHR030C, strain SLT2, active compounds read low 0.837 | locus YHR079C, strain IRE1, active compounds read low 0.803 | locus YHR142W, strain chs7, active compounds read low 0.592 | locus YJL092W, strain hpr5, active compounds read low 0.891 | locus YJL095W, strain BCK1 (second series), active compounds read low 0.644 | locus YJL095W, strain BCK1, active compounds read low 0.863 | locus YJL129C, strain trk1, active compounds read low 0.522 | locus YJL164C, strain tpk1, active compounds read low 0.766 | locus YJL166W, strain qcr8, active compounds read low 0.807 | locus YJL187C, strain SWE1, active compounds read low 0.851 | locus YJR066W, strain TOR1, active compounds read low 0.742 | locus YJR075W, strain HOC1, active compounds read low 0.858 | locus YKL160W, strain elf1, active compounds read low 0.724 | locus YKR026C, strain gcn3, active compounds read low 0.908 | locus YKR091W, strain srl3, active compounds read low 0.928 | locus YLL001W, strain dnm1, active compounds read low 0.832 | locus YLL026W, active compounds read low 0.896 | locus YLL041C, strain sdh2, active compounds read low 0.898 | locus YLR027C, strain aat2, active compounds read low 0.774 | locus YLR221C, strain rsa3, active compounds read low 0.69 | locus YLR258W, strain gsy2, active compounds read low 0.844 | locus YLR262C, strain YPT6 (second series), active compounds read low 0.493 | locus YLR320W, strain mms22, active compounds read low 0.453 | locus YLR342W, strain FKS1, active compounds read low 0.796 | locus YML120C, strain ndi1, active compounds read low 0.686 | locus YMR058W, strain fet3, active compounds read low 0.494 | locus YMR125W, strain sto1, active compounds read low 0.615 | locus YMR129W, active compounds read low 0.911 | locus YMR205C, strain PFK2, active compounds read low 0.66 | locus YMR231W, strain pep5, active compounds read low 0.759 | locus YNL071W, strain lat1, active compounds read low 0.478 | locus YNL175C, strain NOP13, active compounds read low 0.879 | locus YNL183C, strain NPR1, active compounds read low 0.803 | locus YNL209W, strain ssb2, active compounds read low 0.855 | locus YNL248C, strain rpa49, active compounds read low 0.769 | locus YNL322C, strain KRE1, active compounds read low 0.881 | locus YOR001W, strain rrp6, active compounds read low 0.8 | locus YOR070C, strain gyp1, active compounds read low 0.827 | locus YOR083W, strain WHI5 (second series), active compounds read low 0.751 | locus YOR083W, strain WHI5, active compounds read low 0.81 | locus YOR106W, strain vam3, active compounds read low 0.573 | locus YOR231W, strain MKK1, active compounds read low 0.857 | locus YOR265W, strain rbl2, active compounds read low 0.881 | locus YOR270C, strain vph1, active compounds read low 0.568 | locus YOR290C, strain snf2, active compounds read low 0.748 | locus YPL051W, strain arl3, active compounds read low 0.652 | locus YPL078C, strain atp4, active compounds read low 0.855 | locus YPL240C, strain hsp82, active compounds read low 0.845
inactive: locus YAL021C, strain ccr4, active compounds read low 0.937 | locus YAL040C, strain CLN3, active compounds read low 1.08 | locus YBR171W, strain sec66, active compounds read low 0.911 | locus YDL005C, strain med2, active compounds read low 0.964 | locus YDL040C, strain nat1, active compounds read low 0.96 | locus YDR001C, strain nth1, active compounds read low 0.933 | locus YDR159W, strain sac3, active compounds read low 0.916 | locus YDR363W, strain ESC2, active compounds read low 0.98 | locus YEL037C, strain rad23, active compounds read low 0.938 | locus YFR010W, strain ubp6, active compounds read low 0.906 | locus YGL167C, strain pmr1, active compounds read low 0.941 | locus YGL240W, strain doc1, active compounds read low 0.927 | locus YJL115W, strain asf1, active compounds read low 0.989 | locus YJL154C, strain vps35, active compounds read low 0.962 | locus YLR113W, strain HOG1, active compounds read low 0.862 | locus YLR357W, strain rsc2, active compounds read low 0.88 | locus YLR370C, strain arc18, active compounds read low 0.944 | locus YLR384C, strain iki3, active compounds read low 0.972 | locus YNL197C, strain WHI3, active compounds read low 0.897 | locus YNL224C, strain SQS1, active compounds read low 0.937 | locus YNL322C, strain KRE1 (second series), active compounds read low 0.963 | locus YNR049C, strain mso1, active compounds read low 0.944 | locus YOR080W, strain dia2, active compounds read low 0.961 | locus YPL106C, strain sse1, active compounds read low 0.882 | locus YPL241C, strain CIN2, active compounds read low 0.964 | locus YPL256C, strain CLN2, active compounds read low 0.854
